Screens: PubChem BioAssay, several laboratories
Only some compounds are listed: those with a hit (about 2.5% of all), similar ones and a draw of the others.
HDAC3 inhib = inhibitors of human histone deacetylase 3. O15379. recombinant HDAC3, fluorogenic peptide/trypsin coupled, fluorescence. inhibition, % at 8.3 µM. 320,000 tested, 0.15% active. AID 2718; in the data active means inhibition above about 26%, passing the limit was not always enough; inconclusive means no clear call, values can overlap the other calls
G6PDH CS = counter-screen for G6PDH assay hits: L. mesenteroides G6PDH inhibition; Purified L. mesenteroides G6PDH, diaphorase/resazurin coupled fluorescence, 45 min; inhibition, % at 5 µM; 200,000 tested, 0.12% active; in the data active means inhibition above about 50%
SUMO HTRF inh = blocks human SUMOylation mediated by UBC9; P63279; HTRF SUMOylation assay, SAE1/SAE2 + UBC9, in vitro; inhibition, % at 35 µM; 290,000 tested, 0.36% active; in the data active means inhibition above about 50%, passing the limit was not always enough; inconclusive means no clear call, values can overlap the other calls
PHOSPHO1 block = inhibitors of human PHOSPHO1 phosphatase; recombinant PHOSPHO1, absorbance phosphatase assay; 290,000 tested, 1.1% active; inhibition, % at 13.3 µM; Q8TCT1; in the data active means inhibition above about 60%
p97 inhibitor = human p97 ATPase inhibition. AID 1481. P55072. 220,000 tested, 0.42% active. recombinant p97 ATPase, Kinase-Glo ATP luminescence, 3 h. inhibition, % at 8 µM; in the data active means inhibition above about 15%
Target sequence (P55072 whole entry, looked up): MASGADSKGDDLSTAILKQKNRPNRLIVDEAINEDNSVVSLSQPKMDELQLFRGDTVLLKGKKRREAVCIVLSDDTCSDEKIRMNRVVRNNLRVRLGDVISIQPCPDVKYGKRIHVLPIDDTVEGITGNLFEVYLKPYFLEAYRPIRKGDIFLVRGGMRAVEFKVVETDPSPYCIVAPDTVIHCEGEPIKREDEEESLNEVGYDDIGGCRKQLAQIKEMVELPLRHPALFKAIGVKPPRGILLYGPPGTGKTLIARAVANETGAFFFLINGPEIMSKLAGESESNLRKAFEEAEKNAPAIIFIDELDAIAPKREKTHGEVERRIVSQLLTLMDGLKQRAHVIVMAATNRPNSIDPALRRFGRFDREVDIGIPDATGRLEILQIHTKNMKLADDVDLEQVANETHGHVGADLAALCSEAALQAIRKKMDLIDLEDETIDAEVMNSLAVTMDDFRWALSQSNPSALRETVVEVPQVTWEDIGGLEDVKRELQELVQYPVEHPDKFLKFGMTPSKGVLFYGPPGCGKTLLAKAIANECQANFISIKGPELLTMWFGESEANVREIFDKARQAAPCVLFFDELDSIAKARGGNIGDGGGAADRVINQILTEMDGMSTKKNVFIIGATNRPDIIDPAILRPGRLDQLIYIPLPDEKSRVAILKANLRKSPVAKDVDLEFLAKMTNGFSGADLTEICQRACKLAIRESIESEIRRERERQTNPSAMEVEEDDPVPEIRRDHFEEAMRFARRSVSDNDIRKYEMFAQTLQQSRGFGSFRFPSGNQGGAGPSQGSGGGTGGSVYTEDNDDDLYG
M18AAP inhibitor = PfM18AAP enzyme inhibition. recombinant PfM18AAP, H-Glu-NHMec fluorogenic cleavage. inhibition, % at 7.35 µM. 290,000 tested, 1.2% active. AID 1822;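 active means inhibition above the campaign mean inhibition over all tested compounds plus 3 SD, cut at about 28% in these data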
p97 inh conf = confirmation of human p97 ATPase inhibitors; AID 1517; shares compounds with p97 inhibitor; 760 tested, 44% active; recombinant p97 ATPase, Kinase-Glo ATP luminescence; inhibition, % at 8 µM;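 active means percent inhibition of p97 ATPase above a set limit, the primary screen's mean plus 3 SD, cut at about 15% in these data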
Of the large screens only hits and unclear results are named; the others gave an inactive call (follow-up assays come after a bar, where shown); ! = a repeat was not active.

CCn1c(/C=C/N(C(C)=O)c2ccccc2)[n+](CCCS(=O)(=O)[O-])c2cc(Cl)c(Cl)cc21	p97 inhibitor 18 | p97 inh conf inactive
N=C1/C(=C\c2coc3ccc(O)cc3c2=O)C(=O)N=C2SC=CN12	p97 inhibitor 27.6, M18AAP inhibitor 48.9 (no result: G6PDH CS) | p97 inh conf 23.6
CC(=O)Nc1cccc(-c2cn3ccc(C)cc3n2)c1	p97 inhibitor 17.4 | p97 inh conf 21.3
COc1ccc(/C(N)=C/C(=O)C(C)(C)C)cc1	p97 inhibitor 34 | p97 inh conf inactive
CC1CN=C(NC(=O)c2cccc([N+](=O)[O-])c2)S1 (centres undefined)	none (no result: G6PDH CS, p97 inhibitor)
CC1Sc2ccc(C(=O)OCc3ccccc3Cl)cc2NC1=O (centres undefined)	none (no result: G6PDH CS, SUMO HTRF inh, PHOSPHO1 block, p97 inhibitor, M18AAP inhibitor)
Cc1cc(Nc2ccccc2)nc(-c2ccccc2O)n1	p97 inhibitor 25 | p97 inh conf 40
CC(NC(=O)Nc1ccc(O)cc1)(C(F)(F)F)C(F)(F)F	p97 inhibitor 30 | p97 inh conf inactive
COc1ccc(C=O)c2[nH]c3c(Cl)ncnc3c12	none (no result: HDAC3 inhib, G6PDH CS, p97 inhibitor)
Cc1cc(=O)c(C(=O)c2ccccc2)c(C)o1	none (no result: G6PDH CS, SUMO HTRF inh, PHOSPHO1 block, p97 inhibitor, M18AAP inhibitor)
CN(CCC#N)C(=O)CSc1nc2scc(-c3ccccc3)c2c(=O)[nH]1	p97 inhibitor 16 | p97 inh conf inactive
COc1c2ccccc2c(OC)c2ccccc12	none
COCCCNC(=O)c1cccn2c(=O)c3cc4ccccc4cc3nc12	PHOSPHO1 block 95, p97 inhibitor 15 | p97 inh conf inactive
CC(=O)c1ccc2c(c1)C1C=CCC1C(C(=O)O)N2 (centres undefined)	SUMO HTRF inh 78.3, p97 inhibitor 20.2 (no result: HDAC3 inhib) | p97 inh conf 29.9
Cn1c(=O)c2c(ncn2CC(=O)N/N=C/C=C/c2ccccc2[N+](=O)[O-])n(C)c1=O	none (no result: G6PDH CS)
CCCc1cc(C(=O)NNC(=S)NCC2CCCO2)cs1 (centres undefined)	none
Brc1ccc2[nH]c3nc(SCCN4CCOCC4)nnc3c2c1	p97 inhibitor 17! | p97 inh conf inactive
CCC(Cc1ccccc1)NC(=O)CCn1cccc1 (centres undefined)	HDAC3 inhib inconclusive, p97 inhibitor 16.4 | p97 inh conf inactive
O=C(O)c1cccc(Nc2ncnc3ccc(Br)cc23)c1	p97 inhibitor 17 (no result: G6PDH CS) | p97 inh conf 21
Cc1cccc(OCCCC(=O)Nc2ccc(S(N)(=O)=O)cc2)c1	p97 inhibitor 17 | p97 inh conf inactive
Cc1ccc(NC(=S)Nc2cccc3cnccc23)cc1C	G6PDH CS 55.9, p97 inhibitor 24.0 | p97 inh conf inactive
CCOc1ccccc1N1CCN(Cc2cccc(OC)c2O)CC1	none
COc1cc2[nH]c(Cl)c([N+](=O)[O-])c2cc1OC	p97 inhibitor 17 (no result: G6PDH CS) | p97 inh conf inactive
O=C(NNC(=S)NCc1ccc(Cl)cc1)c1cccnc1	none (no result: G6PDH CS, p97 inhibitor)
Cc1nc2ccccc2n1CC(=O)NCCN1CCCC1	p97 inhibitor 35 | p97 inh conf inactive
Cc1ccn2cc(-c3cccc(NC(=O)CCC(=O)O)c3)nc2c1	none (no result: G6PDH CS, p97 inhibitor)
CCn1nc(C)cc1C(=O)N1CCCC(N2CCN(Cc3ccc4c(c3)OCO4)CC2)C1 (centres undefined)	none (no result: G6PDH CS, p97 inhibitor)
CCOC(=O)c1[nH]c2ccc(Br)cc2c1NC(=O)CCN1CCCCC1	p97 inhibitor 22 (no result: HDAC3 inhib) | p97 inh conf inactive
COc1cc(/C=N/NC(=O)C2=NNC(=O)C2C)ccc1O (centres undefined)	none (no result: G6PDH CS)
CN(C)S(=O)(=O)c1ccc2c(c1)nc(CCC(=O)O)n2C	p97 inhibitor 16 (no result: HDAC3 inhib) | p97 inh conf inactive
Cc1ccc(C2=NS(=O)(=O)N(C)C(C(=O)Nc3cc(C)n(CC(=O)N4CCC(C)CC4)n3)=C2)cc1	none (no result: G6PDH CS, p97 inhibitor)
O=C(N[C@@H](Cc1ccccc1)C(=O)OCc1ccccc1)c1nc[nH]c1C(=O)NCc1ccccc1	p97 inhibitor 16.9 | p97 inh conf 19.5
O=C(Nc1ccccc1C(=O)NCCCN1CCOCC1)c1cccc([N+](=O)[O-])c1	none (no result: G6PDH CS, p97 inhibitor)
OCC#Cc1ncc(C(F)(F)F)cc1Cl	p97 inhibitor 28 | p97 inh conf 33
CCOc1ccc(NC(=O)CN(C)C(=O)/C=C/c2ccco2)cc1OCC	none (no result: G6PDH CS, SUMO HTRF inh, PHOSPHO1 block, p97 inhibitor, M18AAP inhibitor)
CC(C)Oc1ccc(S(=O)(=O)N2CCOCC2)cc1NC(=O)Cc1c(F)cccc1Cl	none (no result: G6PDH CS, SUMO HTRF inh, PHOSPHO1 block, p97 inhibitor, M18AAP inhibitor)
N#Cc1c(Oc2ccc3ccccc3c2)sc(C(=O)c2ccccc2)c1N	none
COc1cc(/C=C2/SC(=S)N(CC(=O)Nc3nc4ccccc4s3)C2=O)cc(OC)c1OC	none
O=C(NC1(O)C(=O)c2ccccc2C1=O)c1ccc(C(F)(F)F)cc1	SUMO HTRF inh 90, p97 inhibitor 27 (no result: G6PDH CS) | p97 inh conf 28
C=CC[n+]1c(-c2ccc(OC)cc2)csc1NNC(=O)Nc1ccccc1	PHOSPHO1 block 66, p97 inhibitor 17 | p97 inh conf inactive
COc1ccc(OC)c(CCNC(=O)Cn2nc(C)c3c(C)n(-c4ccc(C)cc4)nc3c2=O)c1	none (no result: G6PDH CS, p97 inhibitor)
Cc1cccc(C)c1NC(=O)CSCc1cccc(CSCC(=O)Nc2c(C)cccc2C)n1	p97 inhibitor 16 | p97 inh conf inactive
O=C(Nc1cccc(F)c1)c1c(O)c2cccc3c2n(c1=O)CCC3	p97 inhibitor 18 | p97 inh conf inactive
COc1ccc(CC(=O)OC(C)C(=O)NCc2ccc3c(c2)OCO3)cc1OC (centres undefined)	none (no result: G6PDH CS, SUMO HTRF inh, PHOSPHO1 block, p97 inhibitor, M18AAP inhibitor)
N=C1/C(=C/c2coc3ccccc3c2=O)C(=O)N=C2SC(c3ccco3)=NN12	p97 inhibitor 15.9, M18AAP inhibitor 28.6 (no result: G6PDH CS) | p97 inh conf 19.2
CC1=Nc2ccccc2/C1=C/c1sc(=N)n(-c2nccs2)c1O	p97 inhibitor 29 | p97 inh conf 36
C=CCn1c(N)cc(=O)nc1SC(C)C(=O)Nc1ccc(C(=O)OCC)cc1 (centres undefined)	none (no result: G6PDH CS, p97 inhibitor)
c1ccc(Nc2nc(NCc3ccco3)c3ccccc3n2)cc1	p97 inhibitor 22 (no result: G6PDH CS) | p97 inh conf 28
CC(C)N(C(=O)COC(=O)[C@H](C)NC(N)=O)c1ccccc1	p97 inhibitor 15 | p97 inh conf inactive
Cc1cccc(C(=O)OCC(=O)NC(C)CCc2ccccc2)c1O (centres undefined)	none (no result: G6PDH CS, p97 inhibitor)
Cc1ccc(C)n1Cc1ccc(C(=O)O)cc1	p97 inhibitor 27.9 | p97 inh conf inactive
COc1ccccc1NC(=O)C1=C(C)NC(=O)NC1c1cccc(OC)c1OC (centres undefined)	none
CC1=Nc2ccccc2/C1=C/c1c(N)n2c(S(=O)(=O)C(C)C)nsc2nc1=O	p97 inhibitor 22 | p97 inh conf 36
CC(C)Cc1csc(NC(=O)c2ccc(Br)cc2)c1C(=O)O	none (no result: G6PDH CS)
O=C(Cn1cnc([N+](=O)[O-])n1)c1ccccc1	none (no result: G6PDH CS, p97 inhibitor)
CC1=Nc2ccc(C)cc2/C1=C/c1c(N)n2c(S(=O)(=O)C(C)C)nsc2nc1=O	none (no result: HDAC3 inhib)
CSc1nc(N2CCOCC2)c2ccccc2n1	none
